Assay outcomes deposited in PubChem BioAssay by National Center for Advancing Translational Sciences (NCATS).
NIH3T3 tox = Cytotoxic Profiling in NIH 3T3 Cell Line of Diverse Libraries Using Quantitative High-Throughput Screening. NIH 3T3 viability, CellTiter-Glo ATP luminescence, 48-72 h. Potency, µM (highest dose often 96.7 µM), without a hit: at the top dose activity change, negative = cytotoxicity, hits mostly inhibitors. 4.3% of 94,000 active. AID 1345082, 2018; further: on the % scale 0 is the no-effect control and ±100 the full control effect; nearly all actives have a fitted effect of over 55% in size
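Viability of NIH 3T3 cells after 48 or 72 hr compound treatment at 37 °C was assessed by CellTiter-Glo, with luminescence imaged following a 10 min room-temperature step.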
NPR1 antag = Natriuretic polypeptide receptor (hNpr1) antagonism - Primary qHTS; Atrial natriuretic peptide receptor 1 (Homo sapiens), P16066; HEK293 hNpr1 GloSensor cGMP, ANP-stimulated luminescence; 1.6% of 76,000 active; Potency, µM (highest dose often 46.3 µM), without a hit: top-dose activity change, negative = inhibition, usual class: inhibitors; calls by dose curve; further: on the % scale 0 is the no-effect control and ±100 the full control effect; nearly all actives have a fitted effect of over 60% in size
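HEK293 cells stably expressing human Npr1 and cGMP GloSensor pGS-40F, loaded 2 h with 2% GloSensor reagent, given compound 30 min at room temperature. Luminescence read before and 20 min after 0.1 nM hNppA.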
FLuc inh-1 = Firefly luciferase inhibition profiling of diverse chemical library using quantitative high-throughput screening | Luciferin 4-monooxygenase (Photinus pyralis), P08659 | purified P. pyralis luciferase, luminescence, biochemical | Potency, µM (doses to about 115 µM), actives largely listed as inhibitors | 2.5% of 76,000 active | AID 1347043, 2019; further: on the % scale 0 is the no-effect control and ±100 the full control effect; nearly all actives have a fitted effect of over 65% in size
Target sequence (P08659 whole entry, looked up): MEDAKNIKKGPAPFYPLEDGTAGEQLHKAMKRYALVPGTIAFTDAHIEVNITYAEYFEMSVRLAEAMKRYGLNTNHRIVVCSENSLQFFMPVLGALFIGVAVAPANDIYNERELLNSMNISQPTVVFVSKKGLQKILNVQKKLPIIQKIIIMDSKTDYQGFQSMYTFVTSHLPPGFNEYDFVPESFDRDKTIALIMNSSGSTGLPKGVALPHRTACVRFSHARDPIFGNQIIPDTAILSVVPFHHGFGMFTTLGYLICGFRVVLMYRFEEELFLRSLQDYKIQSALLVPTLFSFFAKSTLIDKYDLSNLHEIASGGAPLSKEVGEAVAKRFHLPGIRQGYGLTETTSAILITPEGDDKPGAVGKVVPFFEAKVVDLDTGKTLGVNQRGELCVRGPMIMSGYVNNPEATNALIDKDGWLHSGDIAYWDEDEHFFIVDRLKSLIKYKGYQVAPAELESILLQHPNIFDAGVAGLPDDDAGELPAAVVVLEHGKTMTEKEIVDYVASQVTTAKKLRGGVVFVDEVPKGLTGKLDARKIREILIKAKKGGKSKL
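Inhibitors were tested against purified firefly luciferase in a biochemical, low-substrate format (both substrates at 10uM) and luminescence measured with a CCD imager.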
HEK293 tox = Cytotoxic Profiling in HEK 293 Cell Line of Diverse Libraries Using Quantitative High-Throughput Screening. 6.6% of 94,000 active. AID 1345083, 2018. HEK 293 viability, ATP luminescence (CellTiter-Glo), 48-72 h. Potency, µM (titrated, usually from 115 µM), inactives show top-dose activity change, negative = cytotoxicity, most hits filed as inhibitors; further: on the % scale 0 is the no-effect control and ±100 the full control effect; nearly all actives have a fitted effect of over 60% in size
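Cells seeded first (HEK 293, 250 cells/well), then compound added by pintool. Incubation ran 48 or 72 hr at 37 degree Celsius. CellTiter-Glo was added and luminescence imaged after 10 min at room temperature.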
FLuc SDR -ATP = Firefly luciferase (FLuc-C-HiBiT) SDR gain of signal screen - without ATP; shares compounds with FLuc inh-1; Purified FLuc-C-HiBiT, Nano-Glo HiBiT luminescence, no ATP; Potency, µM (titrated, usually from 32.7 µM), for inactives: at the highest dose activation (signal gain), usual class: activators; 7.8% of 1,300 active; AID 1963318, 2024; further: nearly all actives have a fitted effect of over 55% in size
FLuc SDR ATP = Firefly luciferase (FLuc-C-HiBiT) SDR gain of signal screen - plus ATP | Potency, µM (highest dose often 32.7 µM), without a hit: at the highest dose activation (gain of signal), actives largely listed as activators | shares compounds with FLuc inh-1 | 8.7% of 1,300 active | purified FLuc-C-HiBiT + ATP, HiBiT complementation luminescence;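 further: signal reports ligand binding via conformational change of the enzyme rather than luciferase catalysis; % of control where 0% means no effect; nearly all actives have a fitted effect of over 55% in size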
FLuc inh-2 = Firefly luciferase (FLuc-C-HiBiT) enzymatic inhibition screen - Functional assay; shares compounds with FLuc inh-1; Potency, µM (titrated, usually from 32.7 µM), inactives show at the top dose activity change, negative = inhibition, hits mostly inhibitors; 42% of 1,300 active; purified FLuc-C-HiBiT enzyme, luciferin luminescence; further: on the % scale 0 is the no-effect control and ±100 the full control effect; nearly all actives have a fitted effect of over 70% in size
* hit, by the source's call; i = inactive; u = inconclusive; x = not tested or not shown; [ ] = dose if it differs, or a comment. Rows were chosen to be rich in hits. Some 11% of all compounds tested hit in one or more screens of this group. Unless noted, the call rests on the fitted dose curve; in most records, active means well fitted curve in the direction sought with a large enough effect; inconclusive means small, poorly fitted or top-dose-only effect, or another doubt; inactive means no such curve, though single readings can be large; an effect the other way counts as inactive or inconclusive. Potency means the concentration at half of the fitted maximal effect.

SMILES | NIH3T3 tox | NPR1 antag | FLuc inh-1 | HEK293 tox | others
C#C[C@H]1CN2CC[C@H]1C[C@@H]2CNC(=O)Nc1cccc(C(F)(F)F)c1 | u | -2%[70.6 µM] | i | u
COc1ccc(CC(=O)N2CC3(CCN(C)CC3)c3cc(OC)c(OCc4ccccc4)cc32)cc1 | u | 6% | i | 32µM*
CN(CCc1ccccn1)C[C@H]1CN2CC[C@H]1C[C@@H]2CNC(=O)Nc1ccccc1 | -7%[174 µM] | -1%[70.6 µM] | i | i
COCC(=O)NC[C@H]1C[C@@H]2CCN1C[C@@H]2c1cc(-c2ccc3ccccc3c2)nn1C | 35µM* | -1%[70.6 µM] | u | 50µM*
COc1cc2c(cc1OCc1ccccc1)N(C(=O)c1cccc(N(C)C)c1)CC21CCN(C)CC1 | 11µM* | 3% | i | u
COc1cc2c(cc1OCc1ccccc1)N(C(=O)c1ccnn1C)CC21CCN(C)CC1 | u | 0% | i | u
COc1cc2c(cc1OCc1ccccc1)N(C(=O)C(C)C)CC21CCN(C)CC1 | 89µM* | 7%[70.6 µM] | i | u
COc1ccc(C(=O)NC[C@H]2C[C@@H]3CCN2C[C@@H]3c2cc(-c3ccc4ccccc4c3)nn2C)cc1 | u | 1% | i | 18µM*
COCCOCC(=O)N1CCC2(CC1)c1nccn1-c1ccccc1CN2CC(C)C | i | -14% | i | -15%
COc1ccc(-c2cn(C[C@H]3C[C@@H]4CCN3C[C@@H]4C(=O)NC3CC3)nn2)cc1 | -3%[174 µM] | -8%[70.6 µM] | i | i
CCN1CCCN(C(=O)COc2ccccc2)CC12CCOCC2 | -13% | x | x | -23%
CSc1cccc(NC(=O)NC[C@H]2C[C@@H]3CCN2C[C@@H]3CN2CCN(c3ccccc3)CC2)c1 | 20µM* | -2% | i | 22µM*
Cn1nc(-c2ccc(F)cc2)cc1[C@H]1CN2CC[C@H]1C[C@@H]2CNC(=O)NCc1ccccc1 | u | -16% | i | 25µM*
COc1cc2c(cc1OCc1ccccc1)N(C(=O)Cc1ccc3c(c1)OCO3)CC21CCN(C)CC1 | u | 7% | i | 79µM*
C=C[C@H]1CN2CC[C@H]1C[C@@H]2CNC(=O)Nc1cccc(SC)c1 | u | -2%[70.6 µM] | i | u
CC[C@H]1CN2CC[C@H]1C[C@@H]2CNC(=O)Nc1cc(OC)cc(OC)c1 | u | 2%[70.6 µM] | i | -40%[172 µM]
COc1cc2c(cc1CCc1ccccc1)N(C(=O)CC(C)C)CC21CCN(C(C)=O)CC1 | u | 2% | i | u
CCOC(=O)[C@H]1CN(C(=O)OCc2ccccc2)[C@]2(C)C(=O)N(CC3CC3)c3ccccc3[C@H]12 | u | x | x | 35µM*
N#Cc1cccc(NC(=O)NC[C@H]2C[C@@H]3CCN2C[C@@H]3CN2CCCCC2)c1 | -18%[174 µM] | 4%[70.6 µM] | i | -12%[172 µM]
Cc1cc(-c2cc3c(cn2)CN(CC(C)C)CCN3)ccn1 | u | 1%[70.6 µM] | 4.5µM* | u | FLuc SDR -ATP=u;FLuc SDR ATP=17%[49.3 µM];FLuc inh-2=16µM*
CC(C)CN1Cc2ccccc2-n2ccnc2C12CCN(C(=O)c1cccs1)CC2 | u | -19% | i | 45µM*
O=C(NC[C@H]1C[C@@H]2CCN1C[C@@H]2CN1CCN(c2ccccc2)CC1)Nc1ccccc1 | u | 4%[70.6 µM] | i | u
CCCCCC(=O)N1C[C@H](C(=O)OCC)[C@H]2c3ccccc3N(CC3CC3)C(=O)[C@]21C | u | x | x | 32µM*
COc1ccc(-c2cc([C@H]3CN4CC[C@H]3C[C@@H]4CNC(=O)c3cccs3)n(C)n2)cc1OC | u | -3% | i | u
O=C(Cc1ccc(Cl)cc1)N1CCCN(CCn2nc3n(c2=O)CCCC3)CC1 | -7% | x | x | 0%
SMILES | NIH3T3 tox | NPR1 antag | FLuc inh-1 | HEK293 tox | others
COc1cc2c(cc1OCc1ccccc1)N(C(=O)c1ccccc1OC)CC21CCN(C)CC1 | 28µM* | -2% | i | 79µM*
COc1cc2c(cc1Oc1ccccc1)NC(=O)C21CCN(C(=O)c2cccnc2)CC1 | u | -24%[70.6 µM] | i | 56µM*
COc1cc2c(cc1OCc1ccccc1)N(C(=O)C1CCC(C)CC1)CC21CCN(C)CC1 (stereo not given) | 20µM* | -3% | i | 28µM*
Cc1nc(-c2ccc(F)cc2)cc([C@H]2CN3CC[C@H]2C[C@@H]3CNS(=O)(=O)Cc2ccccc2)n1 | 79µM* | 4% | i | 35µM*
Cn1nc(-c2ccc3ccccc3c2)cc1[C@H]1CN2CC[C@H]1C[C@@H]2CNS(=O)(=O)c1cccs1 | 20µM* | -4% | u | u
CC(C)(C)c1ccc(-c2cn(C[C@H]3CC4CCN3C[C@@H]4C(=O)NC3CCCCC3)nn2)cc1 (stereo not given in full) | u | -1% | i | 32µM*
COc1ccc(-c2cc([C@H]3CN4CC[C@H]3C[C@@H]4CNC(=O)c3ccc(N(C)C)cc3)n(C)n2)cc1 | u | 1% | i | 22µM*
Cn1nc(C2CCCCC2)cc1[C@H]1CN2CC[C@H]1C[C@@H]2CNC(=O)c1cccs1 | u | -2%[70.6 µM] | i | 100µM*
CC(C)CN(Cc1cccnc1)C1CN(C(=O)COc2ccc(F)cc2)C1 | 32µM* | 3% | i | u
C[S+](=O)([O-])N1CCC2(CC1)C(=O)NN=C2c1cccnc1 | -20%[138 µM] | 16%[70.6 µM] | i | -18%[172 µM]
CCOCC(=O)N1CCC2(CC1)c1nccn1-c1ccccc1CN2CC(C)C | i | -4% | i | u
COc1cc2c(cc1OCc1ccccc1)N([S+](=O)([O-])c1cccc(C)c1)CC21CCN(C)CC1 | 22µM* | -2% | i | 28µM*
COc1ccccc1-c1cc([C@H]2CN3CC[C@H]2C[C@@H]3COC(=O)Nc2ccccc2)n(C)n1 | u | -2% | i | u
